Only some compounds are listed: those with a hit (about 2.5% of all), similar ones and a draw of the others.
Cruzain inh noDet: inhibitors of Trypanosoma cruzi cruzain without detergent | P25779 | purified cruzain, Z-FR-AMC fluorescence, no detergent | Potency, µM, for inactives: max response, negative = inhibition, hits mostly inhibitors | hit rate 2.3% among 200,000;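 further: plate controls were enzyme without inhibitor for no effect and buffer without enzyme for full effect; nearly all actives have a fitted effect of over 40% in size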
Target sequence (P25779 123-467 limits assumed): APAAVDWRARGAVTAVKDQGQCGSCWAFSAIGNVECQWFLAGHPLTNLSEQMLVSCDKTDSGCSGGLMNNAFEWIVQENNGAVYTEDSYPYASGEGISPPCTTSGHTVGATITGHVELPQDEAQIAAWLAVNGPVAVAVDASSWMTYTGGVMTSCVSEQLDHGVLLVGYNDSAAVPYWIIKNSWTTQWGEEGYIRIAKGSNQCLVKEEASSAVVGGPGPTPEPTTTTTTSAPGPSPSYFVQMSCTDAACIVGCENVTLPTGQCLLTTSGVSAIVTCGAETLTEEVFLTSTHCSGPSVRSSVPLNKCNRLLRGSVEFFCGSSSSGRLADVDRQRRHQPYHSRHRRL
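Purified cruzain at 1.5 nM, pre-incubated 15 min with compound at room temperature in 100 mM sodium acetate pH 5.5, 5 mM DTT, 0.00005% Triton X-100. Reaction started with 2 uM Z-FR-AMC; AMC fluorescence increase over 60 s gives rate.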
Cruzain Triton: blocks cruzain activity in presence of Triton detergent | purified cruzain, Z-FR-AMC fluorescence, 0.01% Triton | hit rate 0.43% among 200,000 | Potency, µM, for inactives: max response, negative = inhibition, most hits filed as inhibitors | P25779;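 further: plate controls were neutral wells for no effect and buffer without enzyme for full effect; nearly all actives have a fitted effect of over 40% in size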
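Sodium acetate buffer (100 mM, pH 5.5) containing 5 mM DTT and 0.01% Triton X-100 hosted 1.5 nM cruzain and test compound for 15 min at room temperature. Cleavage of 2 uM Z-FR-AMC was then tracked by fluorescence.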
Active calls of the source: *; ? = inconclusive; ! = not confirmed by another sample. The call rests on the fitted dose curve; in most records, active means well fitted curve in the direction sought with a large enough effect; inconclusive means small, poorly fitted or top-dose-only effect, or another doubt; inactive means no such curve, though single readings can be large; an effect the other way counts as inactive or inconclusive. Potency means the concentration at half of the fitted maximal effect.

SMILES	Cruzain inh noDet	Cruzain Triton
COC(=O)c1ccc(/C=C(\C#N)c2nc3ccccc3s2)cc1	11.7%	3.1%
Cc1cccc(C)c1OCc1nnc(SCC(=O)Nc2ccccc2F)o1	-9.3%	-4.7%
O=C(Nc1nnc2n1CCS2)c1ccc(F)cc1F	15.3%	-0.6%
CC(=O)N1CCC[C@@]2(CCN(Cc3ccccc3)C2)C1	-4.3%	4.1%
CCOc1ccccc1N1Cc2ccccc2C1	?	4.7%
CCc1nnc2c3ccccc3nc(Nc3ccc(F)cc3C)n12	?	-4.8%
C/C(=C\CNc1ncnc2c1ncn2[C@@H]1O[C@H](CO)[C@@H](O)[C@H]1O)CO	-6.3%	0.6%
COc1cccc(N2CCN(CC(=O)NCc3cccs3)CC2)c1	-3.5%	0.8%
CN(C)Cc1c(O)c(Cl)cc2c3c(c(=O)oc12)CCCC3	12.6µM*	?
O=C(c1ccco1)N1CCN(c2nc3c(F)cc(F)cc3s2)CC1	-13.2%	-11.7%
Cc1ccc(Cl)cc1N1CCN(C(=O)c2ccc(CS(=O)c3ccccc3)o2)CC1 (stereo not drawn)	?	-7.7%
Cc1ccc(C2c3cccn3CCN2S(=O)(=O)c2ccc([N+](=O)[O-])cc2)cc1 (stereo not drawn)	31.6µM*	-6.0%
O=C(CN1C(=O)C2(SCC(=O)N2c2ccc(F)cc2)c2ccccc21)NC1CCCCC1 (stereo not drawn)	11.7%	-1.7%
Cc1c(NS(=O)(=O)c2ccc3c(c2)OCCO3)cccc1-c1nc2cccnc2s1	15.8µM*	-1.2%
Cc1nc(CC(=O)Nc2ccc(N(C)C)cc2)cs1	-2.0%	-0.7%
CCOc1ccc(CNC(=O)c2ccc3c(c2)c(C)c(C)n3Cc2ccc(Cl)cc2)cc1	10µM*	2.4%
COc1ccc(NC(=O)C(C)n2nc(-c3ccc(C)c(C)c3)ccc2=O)cc1OC (stereo not drawn)	?	-10.3%
O=C(/C=C/c1cccc(Cl)c1)Nn1c(-c2cccs2)nc2ccccc2c1=O	12.6µM*	-4.5%
O=C(CCNS(=O)(=O)c1ccc2c(c1)CCN2C(=O)C1CC1)N1CCN(c2cccc(C(F)(F)F)c2)CC1	?	-5.6%
CCOC(=O)c1c(NC(=O)C2CCCN(S(=O)(=O)c3ccccc3)C2)sc2c1CCCC2 (stereo not drawn)	?	-2.9%
Cc1sc2nc(COC(=O)c3ccc(N4CCCC(C)C4)c([N+](=O)[O-])c3)[nH]c(=O)c2c1C (stereo not drawn)	7.94µM*	-5.4%
COc1ccc(C2(C(=O)Nc3nncs3)CCCC2)cc1	-2.5%	2.1%
CC1=C(/C=C/C(C)=C/C=C/C(C)=C/C(=O)Nc2ccc(O)cc2)C(C)(C)CCC1	15.8µM*!	-4.5%
O=C(C1CCC(Cn2c(=O)c3sccc3n(Cc3cccc(F)c3)c2=O)CC1)N1CCCCC1 (stereo not drawn)	9.9%	-5.7%
Cc1cccc(Cc2c(C)nc3nc(SCC(=O)NCc4ccc(F)cc4)nn3c2C)c1	4.1%	-5.9%
SMILES	Cruzain inh noDet	Cruzain Triton
CCN1C(C(=O)c2ccccc2)=C(OC(=O)c2ccc(Cl)cc2)c2ccccc2S1(=O)=O	?	-5.4%
CNC(=O)c1[nH]cnc1C(=O)Nc1ccc(C)cc1	-12.2%	-1.5%
CCOC(=O)c1c(NC(=S)Nc2cccc(C)c2)sc2c1CC(C)(C)SC2	20µM*	-9.0%
CCn1c(CCNC(=O)c2ccc(F)cc2)nc2ccccc21	2.51µM*	22.4µM*
CC1CCCCN1S(=O)(=O)c1ccc2[nH]c(=O)cc(C(=O)NCCc3ccc(Cl)cc3)c2c1 (stereo not drawn)	-0.1%	0.8%
O=C(Cc1ccccc1)Nc1ccc(NC(=O)c2cccc(Cl)c2)cc1	25.1µM*	0.5%
CC(=O)Nc1ccc(NC(=O)c2ccc(COc3ccc4c(C)cc(=O)oc4c3)cc2)cc1	-14.7%	-4.1%
CCS(=O)(=O)NCc1ccc2[nH]c3c(c2c1)CCCC3	-22.0%	-6.4%
C/C(=N\Nc1nnc(-c2ccccc2)c(-c2ccccc2)n1)c1cccc([N+](=O)[O-])c1	?	-5.6%
COc1ccc(NCc2cc3cc4c(cc3n(CC(=O)Nc3ccc(F)cc3)c2=O)OCCO4)cc1	20µM*	-4.6%
CCOc1ccc(CCNC(=O)C2CCCN(S(=O)(=O)N(C)c3ccc(F)cc3)C2)cc1 (stereo not drawn)	18.9%	-3.4%
COc1ccc(/C=C(\C#N)C(=O)Nc2cc(S(=O)(=O)N3CCOCC3)ccc2N2CCCC2)cc1	?	-17.1%
CCCN(CCC)S(=O)(=O)c1ccc(C(=O)Nc2nc3c(s2)CCc2ccccc2-3)cc1	7.94µM*	1.3%
COc1cccc(-n2c(SCC(=O)N3CCCc4ccccc43)nc3c([nH]c4ccccc43)c2=O)c1	3.1%	-2.0%
Cc1cccc(OCC(=O)NC(C)C(=O)N/N=C/c2c(OCc3ccccc3)ccc3ccccc23)c1 (stereo not drawn)	15.8µM*	0.5%
COc1ccc(-n2nc(C(=O)Nc3ccc(C(C)=O)cc3)nc2-c2ccccc2)cc1	-12.3%	-2.4%
Cc1cc(C)c2sc(NNC(=O)c3ccc(S(=O)(=O)N4CCc5ccccc5C4)cc3)nc2c1	6.31µM*	4.1%
O=C1C2=C(Nc3ccccc3SC2c2ccc(C(F)(F)F)cc2)c2ccccc21 (stereo not drawn)	20µM*	-2.8%
CCOc1ccc(-c2nnc(SCC(=O)NCc3ccccc3)nc2-c2ccc(OCC)c(OC)c2)cc1OC	1.3%	0.3%
CCn1c(C)c(C2=CCN(S(=O)(=O)c3ccc(C)cc3)CC2)c2ccccc21	?	-4.3%
Cc1ccc(CCNC(=O)c2cc3c(s2)-c2ccccc2OC3)cc1	12.6µM*	-2.4%
Cc1ccc(-c2csc(NC(=O)c3cccc(S(=O)(=O)N4CCN(C)CC4)c3)n2)cc1	-3.7%	-13.1%
COc1ccc(-n2c(=O)c(-c3ccc(Cl)cc3)nc3cnc(N(C)C)nc32)cc1	13.6%	1.5%
CC(C)(C)c1nnc(NC(=O)c2cc(-c3ccccc3)nc3ccccc23)s1	-27.8%	-3.2%
COc1ccccc1C1=Nn2c(nc3sc(C(=O)Nc4ccccc4Cl)c(C)c3c2=O)SC1	-0.9%	-7.8%
SMILES	Cruzain inh noDet	Cruzain Triton
COc1cc2c(cc1NC(=O)Cc1ccc(C)cc1)oc1ccccc12	-0.4%	-10.2%
CCOc1ccc(NC(=O)CSc2nc(C)c(C(=O)Nc3ccccc3)c(-c3ccc(Cl)cc3)c2C#N)cc1	-21.0%	-4.3%
CC(C)(C)C(=O)Oc1cc(N)n(S(=O)(=O)c2ccc(F)cc2)n1	2.2%	-2.9%
CC(/C=C/c1ccc(N(C)C)cc1)=N\N=C(/N)SC1CC(=O)N(c2ccc(C(=O)O)cc2)C1=O (stereo not drawn)	10µM*	?
Cc1ccc(-n2c(=O)c3c(cnn3C)n(CC(=O)Nc3c(C)cccc3C)c2=O)cc1	21.8%	0.6%
COc1ccc(-c2csc(NC(=O)c3ccc(S(=O)(=O)N4CCc5ccccc5C4)cc3)n2)c(OC)c1	3.98µM*	-1.7%
CSCC[C@H](NC(=O)COc1ccc(Cl)cc1)c1nc2ccccc2[nH]1	12.6µM*	7.08µM*
COc1ccc(OC)c(NC(=O)Cc2coc3ccc(C(C)C)cc23)c1	9.2%	-13.1%
Cc1cc(C(=O)CN2C(=O)NC(C)(c3ccccc3)C2=O)c(C)n1CC1CCCO1 (stereo not drawn)	2.7%	-2.5%
COc1ccc(/C=N/Nc2nc(-c3cccc(S(=O)(=O)N4CCCC4)c3)cs2)c(OC)c1	7.94µM*	-1.8%
CCOc1ccc(NS(=O)(=O)c2ccc3[nH]cc(C(=O)N4CCCCCC4)c(=O)c3c2)cc1	0.2%	-5.2%
O=C(c1ccco1)N1CCC2(CC1)CN(c1cccc(-c3ccccc3)c1)C2	10.7%	-0.8%
O=C(/C=C/c1ccco1)NC(=S)Nc1cccc([N+](=O)[O-])c1	31.6µM*	-16.5%

Screening results from PubChem.
